The source of these data is PubChem BioAssay (NCATS).

Molecules are shown by their SMILES. Records with an inconclusive call do not appear. Calls of active or inactive are those of the source. The call rests on the fitted dose curve; in most records, active means well fitted cell-killing curve with a large enough effect; inconclusive means small, poorly fitted or top-dose-only effect; inactive means no such curve, though single readings can be large or run the other way.
On the % scale 0 is the no-effect control and ±100 the full control effect.

The test is described as follows: qHTS of pediatric cancer cell lines to identify multiple opportunities for drug repurposing: Primary screen for Rh30 cells (AID 1347107). Further: nearly all actives have a fitted effect of over 75% in size. The note with it: Rh30 rhabdomyosarcoma viability, CellTiter-Glo luminescence, 48 h; series mostly up to 46 µM; activity change, negative = cytotoxic: at the top concentration. Summed up:
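Cells (500-1,000/well) in growth media were settled 5 h at 37 degrees C, then given compounds for 48 h. Viability was read as CellTiter-Glo luminescence. Primary runs used MIPE at 11 points (0.78 nM-46 µM) and NPC at 8 points (0.59 nM-46 µM); follow-ups used 11 points.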
(Quantitative high-throughput screening tests each substance at several concentrations.)
Take `NS(=O)(=O)c1cc2c(cc1Cl)NC(CSCc1ccccc1)=NS2(=O)=O`: the “activity change, negative = cytotoxic” value is 9.98% (inactive).
The result for `O=C1NC(=O)[C@@]2(CCOc3ccc(F)cc32)N1` reads 8.51% (inactive); that for `Cc1ccc(C(C)C)cc2c(C)ccc1-2`, 24.8% (inactive); that for `Cc1c(Cl)cccc1Nc1ccccc1C(=O)O`, 5.8% (inactive).
The same measure for `O=c1cc(CO)occ1O`: 16.5% (inactive); for `C#CCN(C)Cc1ccccc1`: 23% (inactive); for `CN(C)CCOC(C)(c1ccccc1)c1ccccn1` (stereo not drawn): 20.7% (inactive).
The same measure for `CCCOC(=O)c1ccccc1`: 21.5% (inactive); for `CC1=C(CC(=O)O)c2cc(F)ccc2/C1=C\c1ccc(S(C)=O)cc1` (stereo not drawn): 13% (inactive).
Consider `C[C@H](NC(CCc1ccccc1)C(=O)O)C(=O)N1CCC[C@H]1C(=O)O` (stereo partly drawn), for which the “activity change, negative = cytotoxic” value is 11% (inactive).
Take `CC(C)C(=O)c1c(C(C)C)nn2ccccc12`: the “activity change, negative = cytotoxic” value was 28.5% (inactive).
On to `C=Cc1c(C)c2cc3[nH]c(cc4nc(cc5nc(cc1[nH]2)C(C)=C5CCC(=O)O)C(CCC(=O)O)=C4C)c(C)c3C=C`, for which the “activity change, negative = cytotoxic” value was 12.3% (inactive).
The same measure for `O=C(O)[C@@H]1CSCN1`: -6.65% (inactive).
Regarding `CC(=O)Nc1ccc(/C=N/NC(N)=S)cc1`, the “activity change, negative = cytotoxic” value is 18.2% (inactive).
The result for `NC1CCN(c2cccc(Cl)n2)CC1` reads 16.9% (inactive).
The same measure for `C=CCn1c(=O)n([C@@H]2O[C@H](CO)[C@@H](O)[C@H]2O)c2nc(N)[nH]c(=O)c21`: 26.2% (inactive); for `Cc1cccc(C)c1NC(=O)CN(CC(=O)O)CC(=O)O`: 16% (inactive).
Consider `COc1ccc(S(=O)(=O)Nc2nnc(CC(C)C)s2)cc1`, for which the “activity change, negative = cytotoxic” value was 15.1% (inactive).
The same measure for `CC(C)(C)C(=O)NCCCC(=O)O`: 19.7% (inactive).
The same measure for `C[C@@H](O)[C@H](N)C(=O)O`: 17.3% [at 16.1 µM] (inactive); for `CC(O)CN(CCN(CC(C)O)CC(C)O)CC(C)O` (stereo not drawn): 21.6% (inactive).
The same measure for `Cc1cccc(Nc2cc(Cl)nc(SCC(=O)O)n2)c1C`: 21.7% (inactive); for `O=S(=O)(O)c1cc(I)c(O)c2ncccc12`: 15% (inactive).
`Cc1ncc(COP(=O)(O)O)c(C=O)c1O`: the “activity change, negative = cytotoxic” value was 12.8% (inactive).
For `Cc1cc(CC(=O)O)n(C)c1C(=O)c1ccc(Cl)cc1`, the “activity change, negative = cytotoxic” value was 29.5% (inactive).
For `CCC(=O)Nc1ccc(O)cc1`, the “activity change, negative = cytotoxic” value was 13% (inactive).
With `CN1[C@@H]2CC[C@H]1CC(OC(=O)C(O)c1ccccc1)C2` (stereo partly drawn), the “activity change, negative = cytotoxic” value is 14.4% (inactive).
The result for `CCCCc1ncc(/C=C(\Cc2cccs2)C(=O)O)n1Cc1ccc(C(=O)O)cc1` reads 20% (inactive).
Regarding `NS(=O)(=O)c1cc2c(cc1C(F)(F)F)NC(Cc1ccccc1)NS2(=O)=O` (stereo not drawn), the “activity change, negative = cytotoxic” value is 24% (inactive).
With `NC(N)=NCCC[C@H](N)C(=O)O`, the activity change, negative = cytotoxic was 18% [at 4.84 µM] (inactive).
The result for `CN(C)CCCO[C@@H]1[C@H]2OC(C)(C)O[C@H]2O[C@@H]1C(O)CO` (stereo partly drawn) reads 29.5% (inactive); that for `CC(=O)Oc1c(C)c(C)c2c(c1C)CC[C@@](C)(CCC[C@H](C)CCC[C@H](C)CCCC(C)C)O2`, 4.09% (inactive); that for `O=c1cc[nH]c(=O)[nH]1`, 29.3% (inactive).
The same measure for `Cn1c(=O)c2c(ncn2CC2OCCO2)n(C)c1=O`: 29.4% (inactive); for `N[C@@H](CSSC[C@H](N)C(=O)O)C(=O)O`: 12% [at 0.597 µM] (inactive).
On to `COc1cc(C)c(Cc2cnc(N)nc2N)cc1OC`, for which the “activity change, negative = cytotoxic” value is 16.9% (inactive).
For the compound `Nc1ccc(S(=O)(=O)Nc2ccc(Cl)nn2)cc1`, the “activity change, negative = cytotoxic” value is 7.04% (inactive).
The result for `O=C1NS(=O)(=O)c2ccccc21` reads 27.3% (inactive).
